# Measurements from PubChem BioAssay.
# The source made the active and inactive calls. The rule behind the calls is not given here.
# Test: inhibition of 3D7 malaria parasite growth – strain 3D7 (AID 2306);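 note: 0% = DMSO wells and 100% = chloroquine plus artemisinin control wells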
# Conditions: P. falciparum 3D7 erythrocytic growth, LDH absorbance, 72 h; at 2 µM; active compounds read high
row,Structure (SMILES),growth inhibition
1,COc1cc2nc(NCCc3ccccc3)nc(NCCCc3ccccc3)c2cc1OC,101% (active)
2,COc1cc(C(=O)N2CC[C@@H](CCN3CCC4(CC3)CN(S(C)(=O)=O)c3ccccc34)C[C@H]2Cc2ccc(Cl)c(Cl)c2)cc(OC)c1OC,101% (active)
3,COc1ccc(NC(=O)Nc2cccc(-c3cccc(-c4nc5ccc(F)cc5[nH]4)c3)c2)cc1,99% (active)
4,CCCc1ccc(S(=O)(=O)NC2CCN(C(=O)Nc3ccc(I)cc3)CC2)cc1,97% (active)
5,O=C(Nc1cccc(-c2ccc(-c3nc4ccc(F)cc4[nH]3)cc2)c1)c1ccncc1,101% (active)
6,Cc1ccc2c(NN=CC=Cc3ccccc3)cc(C)nc2c1,92% (active)
7,O=C1OC(c2ccccc2)(c2ccccn2)CN1C1CCN(Cc2cccn2-c2ccc(Cl)cc2)CC1 (stereo not drawn),99% (active)
8,CCN(CC)CCN(Cc1ccc(-c2ccc(C(F)(F)F)cc2)cc1)C(=O)Cn1c(CCc2cccc(F)c2F)nc(=O)c2ccc(C(F)(F)F)cc21,99% (active)
9,N#Cc1cncc(-c2nc3c(N4CCC(Cc5ccccc5)CC4)cccc3n2C2CCNC2)c1 (stereo not drawn),88% (active)
10,N#Cc1ccc(-c2cnc3ccc(NCc4ccc(S(N)(=O)=O)cc4)nn23)cc1,98% (active)
11,CCN(CC)CCN(Cc1ccc(-c2ccc(C(F)(F)F)cc2)cc1)C(=O)Cn1c(CCc2cc(F)cc(F)c2F)nc(=O)c2ccccc21,101% (active)
12,CC(C)c1cc(Oc2c(I)cc(CCCc3ncc[nH]3)cc2I)ccc1O,88% (active)
13,c1ccc2c(c1)ncc1c3ccccc3[nH]c21,95% (active)
